In PubChem BioAssay AID1159580 (chemical genetic matrix, 2015):
In all, about 5,500 compounds went through this assay and about 2,000 (36%) were called active. Inconclusive results (about 18%) are left out. Cut-off read from the data, not from the text of the source: active = normalized growth mostly below about 0.91 (no sharp cut-off); inconclusive = no clear call, values can overlap the other calls; inactive = mostly above about 0.92. This is one part of the list.

Test: chemical genetic growth profiling, strain panel (AID 1159580);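 note: tested at 20 µM; growth read once vehicle control cultures reached saturation at 30 °C; 1 = growth at the plate median or of vehicle wells; lower values mean less growth of the strain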
Conditions: S. cerevisiae deletion strains, growth OD

Measured: normalized growth

c1ccc(-c2ccccn2)nc1
inactive: locus YAL040C, strain CLN3, active compounds read low 0.974 | locus YCL061C, strain MRC1 (second series), active compounds read low 0.975 | locus YDR363W, strain ESC2, active compounds read low 1.02 | locus YER002W, strain NOP16, active compounds read low 0.966 | locus YGR078C, strain PAC10, active compounds read low 0.977 | locus YMR263W, strain SAP30, active compounds read low 1 | locus YNL153C, strain GIM3, active compounds read low 0.942 | locus YNL175C, strain NOP13, active compounds read low 0.987 | locus YNL197C, strain WHI3, active compounds read low 0.95 | locus YNL224C, strain SQS1, active compounds read low 0.991 | locus YNL322C, strain KRE1, active compounds read low 1.03 | locus YOR083W, strain WHI5 (second series), active compounds read low 0.972

c1ccc(-c2nnc(-c3ccccn3)nc2-c2ccccc2)cc1
active: locus YAR019C, strain CDC15, active compounds read low 0.857 | locus YDL132W, strain cdc53, active compounds read low 0.856 | locus YDR052C, strain DBF4, active compounds read low 0.908 | locus YDR054C, strain cdc34, active compounds read low 0.845 | locus YFL009W, strain cdc4, active compounds read low 0.812 | locus YFL029C, strain CAK1, active compounds read low 0.806 | locus YFR028C, strain CDC14, active compounds read low 0.871 | locus YGR092W, strain DBF2, active compounds read low 0.473 | locus YHR030C, strain SLT2, active compounds read low 0.531 | locus YHR079C, strain IRE1, active compounds read low 0.487 | locus YJL095W, strain BCK1, active compounds read low 0.47 | locus YJR016C, strain ILV3, active compounds read low 0.83 | locus YKL048C, strain ELM1, active compounds read low 0.683 | locus YKL101W, strain HSL1, active compounds read low 0.716 | locus YKL193C, strain SDS22, active compounds read low 0.867 | locus YKL203C, strain TOR2, active compounds read low 0.652 | locus YLR113W, strain HOG1, active compounds read low 0.581 | locus YLR133W, strain CKI1, active compounds read low 0.676 | locus YLR403W, strain SFP1, active compounds read low 0.631 | locus YMR205C, strain PFK2 (second series), active compounds read low 0.734 | locus YMR277W, strain FCP1, active compounds read low 0.871 | locus YNL207W, strain RIO2, active compounds read low 0.813 | locus YNL307C, strain MCK1 (second series), active compounds read low 0.623 | locus YOL078W, strain AVO1, active compounds read low 0.859 | locus YOR061W, strain CKA2, active compounds read low 0.662 | locus YOR119C, strain RIO1, active compounds read low 0.57 | locus YPL204W, strain HRR25, active compounds read low 0.661 | locus YPL256C, strain CLN2, active compounds read low 0.545 | strain NNK1, active compounds read low 0.814 | strain TSCII, active compounds read low 0.842
inactive: locus YBL105C, strain PKC1, active compounds read low 0.945 | locus YBR135W, strain CKS1, active compounds read low 0.937 | locus YBR136W, strain MEC1, active compounds read low 0.904 | locus YBR160W, strain CDC28, active compounds read low 0.944 | locus YDL017W, strain CDC7, active compounds read low 0.946 | locus YDL028C, strain MPS1, active compounds read low 0.896 | locus YDL101C, strain DUN1, active compounds read low 0.957 | locus YDL108W, strain KIN28, active compounds read low 0.917 | locus YDL214C, strain PRR2, active compounds read low 0.814 | locus YDR226W, strain ADK1, active compounds read low 0.924 | locus YDR477W, strain SNF1, active compounds read low 0.748 | locus YER123W, strain YCK3, active compounds read low 0.704 | locus YER133W, strain GLC7, active compounds read low 0.783 | locus YFR003C, strain YPI1, active compounds read low 0.943 | locus YFR019W, strain FAB1, active compounds read low 0.796 | locus YGR040W, strain KSS1, active compounds read low 0.748 | locus YGR052W, strain FMP48, active compounds read low 0.641 | locus YHR082C, strain KSP1, active compounds read low 0.655 | locus YHR205W, strain SCH9, active compounds read low 0.689 | locus YIL147C, strain SLN1, active compounds read low 0.893 | locus YJL128C, strain PBS2, active compounds read low 0.871 | locus YJL157C, strain FAR1, active compounds read low 0.74 | locus YJR066W, strain TOR1 (second series), active compounds read low 0.663 | locus YJR066W, strain TOR1, active compounds read low 0.565 | locus YKL067W, strain YNK1, active compounds read low 0.792 | locus YML070W, strain DAK1, active compounds read low 0.78 | locus YMR001C, strain CDC5, active compounds read low 0.903 | locus YNL006W, strain LST8, active compounds read low 0.932 | locus YNL020C, strain ARK1, active compounds read low 0.746 | locus YNL161W, strain CBK1, active compounds read low 0.938 | locus YNL183C, strain NPR1, active compounds read low 0.655 | locus YNL222W, strain SSU72, active compounds read low 0.914 | locus YOL136C, strain PFK27, active compounds read low 0.861 | locus YOR231W, strain MKK1, active compounds read low 0.631 | locus YOR329C, strain SCD5, active compounds read low 0.921 | locus YPL031C, strain PHO85, active compounds read low 0.774 | locus YPL153C, strain RAD53, active compounds read low 0.695 | locus YPL209C, strain IPL1, active compounds read low 0.931 | locus YPR025C, strain CCL1, active compounds read low 0.927 | locus YPR106W, strain ISR1, active compounds read low 0.919 | locus YPR111W, strain DBF20, active compounds read low 0.885
